Values without a mark were called inactive. Results filed as inconclusive are left out. Entries that show only a call come without a potency. Calls of active or inactive are those of the source. Unless noted, calls follow the shape of the dose curve; as a rule, active = well fitted curve in the direction sought with a large enough effect; inconclusive = small, poorly fitted or top-dose-only effect, or another doubt; inactive = no such curve, though single readings can be large; an effect the other way counts as inactive or inconclusive.

One experiment is described as follows: qHTS Assay for Identification of Small Molecule Agonists for Hypoxia Response Element Signaling Pathway (AID 914; active = well fitted activation curve with a large enough effect in the signal ratio, with a control signal flat, not every such curve was filed as active; the % refers to the signal ratio; also: potency is read from the fitted curve at half-maximal effect). As to conditions: ME-180 (cervical carcinoma) HRE-bla reporter, beta-lactamase ratio, CoCl2, 17 h; activation: active compounds read high. An outline of the steps:
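HRE-bla ME-180 assay for agonist-like enhancement of an EC50 CoCl2 stimulus: 17 h at 37 degrees Celsius, CCF4 for 2.5 h, ratiometric 460/530 nm signal converted to %Activity and fitted to AC50.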
For orientation: Quantitative high-throughput screening tests each substance at several concentrations.
With `CCc1cc(Cl)c(OC)c(C(=O)NC[C@@H]2CCCN2CC)c1O`, the Potency is 10 µM (active).

In the case of `COc1ccc(C(=O)c2ccccc2O)c(O)c1`, the Potency was 5.01 µM (active).

For the compound `CCCCCCCCNC(C)C(O)c1ccc(SC(C)C)cc1` (centres undefined), the activation is 0.942%.

`CC[N+](C)(CC)CCOC(=O)C(O)(c1ccccc1)C1CCCCC1` (centres undefined): the activation was 1.14%.

As to `CCOc1ccc(NC(C)=O)cc1`, the activation is 2%.

Another experiment can be described thus: qHTS Assay for Identification of Small Molecule Agonists for Thrombopoietin (TPO) Signaling Pathway (AID 917). As to conditions: TPO signaling pathway reporter cells, agonist qHTS, stimulated with TPO at its EC50; series mostly up to 38.5 µM. An outline of the steps: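 First, Ba/F3 cells with human TPO receptor were held overnight without IL-3. Next, compounds and TPO (26 pM final) were added. After 24 hrs at 37 C, luciferase detection reagent was added and luminescence measured following 10 min at room temperature.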
Consider `CN=C(N)NCCC[C@H](N)C(=O)O`, for which the compound was called inactive.

As to `CC(C)(C)NC[C@H](O)COc1nsnc1N1CCOCC1`, the compound was classed as inactive.

Regarding `NS(=O)(=O)Cc1noc2ccccc12`, the call was inactive.

Regarding `CN(C)CCC[C@@]1(c2ccc(F)cc2)OCc2cc(C#N)ccc21`, the compound was classed as inactive.

The nature of the next experiment: Cell Viability - LYMP2-001 (AID 921). Also: nearly all actives have a fitted effect of over 70% in size. As to conditions: LYMP2-001 lymphoblastoid cell viability; series mostly up to 92.2 µM. An outline of the steps:
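Human lymphoblastoid cells (Coriell), 2500 per well, were preincubated 5 hr at 37 C, then exposed to compounds in complete medium for 24 hr at 37 C. Cellular ATP was read by CellTiter-Glo luminescence; AC50 from Hill fits of concentration-response data.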
`O=C(O)c1ccc(S(=O)(=O)N(Cl)Cl)cc1`: the call was inactive.

As for `OC[C@H]1O[C@@H]2O[C@H]3[C@H](O)[C@@H](O)[C@@H](O[C@H]4[C@H](O)[C@@H](O)[C@@H](O[C@H]5[C@H](O)[C@@H](O)[C@@H](O[C@H]6[C@H](O)[C@@H](O)[C@@H](O[C@H]7[C@H](O)[C@@H](O)[C@@H](O[C@H]8[C@H](O)[C@@H](O)[C@@H](O[C@H]1[C@H](O)[C@H]2O)O[C@@H]8CO)O[C@@H]7CO)O[C@@H]6CO)O[C@@H]5CO)O[C@@H]4CO)O[C@@H]3CO`, the outcome was inactive.

Take `C=C[C@H]1CN2CC[C@H]1C[C@@H]2[C@@H](O)c1ccnc2ccc(OC)cc12`: the call was inactive.

For the compound `C/C=C/c1ccc(O)c(OC)c1`, the result was inactive.

In the case of `NC(=O)c1ccccc1O`, the call was inactive.

`COc1cc([C@H]2Oc3cc([C@H]4Oc5cc(O)cc(O)c5C(=O)[C@@H]4O)ccc3O[C@@H]2CO)ccc1O`: the compound was called inactive.

Consider `CCCN(CCC)S(=O)(=O)c1ccc(C(=O)O)cc1`, for which the result was inactive.

Regarding `CCCCC(CC)COC(=O)c1ccc(N(C)C)cc1` (centres undefined), the call was inactive.

`Oc1ccc(Cl)cc1Cc1cc(Cl)ccc1O`: the compound was called inactive.

As for `CCOc1ccccc1C(N)=O`, the outcome was inactive.

For the compound `COc1ccc(C(=O)c2ccccc2)c(O)c1`, the result was inactive.

`COc1ccc(C(Cl)=C(c2ccc(OC)cc2)c2ccc(OC)cc2)cc1`: the result was inactive.

With `CCOc1ccc(NC(C)=O)cc1`, the compound was classed as inactive.

A further experiment can be described thus: Confirmation and Secondary Assay for Modulators of Hemoglobin Beta Chain Splicing at IVS2 705 locus (AID 930).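 Also: HeLa cells stably expressing the EGFP-705 splicing reporter; GFP fluorescence per well restored by corrected splicing of the IVS2-705 intron in EGFP.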 As to conditions: HeLa EGFP-705 splicing reporter, GFP fluorescence, 48 h; series mostly up to 46.1 µM. An outline of the steps:
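HeLa IVS2-705 EGFP reporter cells, 500/well, compound 2 d at 37C; correct splicing yields fluorescent EGFP. Control: 500 nM antisense PNA. Read-out: total peak GFP intensity.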
As to `Nc1ccc(S(=O)(=O)Nc2cnc3ccccc3n2)cc1`, the result was inactive.

Take `O=C(O)c1ccc(S(=O)(=O)N(Cl)Cl)cc1`: the compound was classed as inactive.

Take `c1ccc(CC2=NCCN2)cc1`: the compound was classed as inactive.

Consider `Cc1cc(-c2ccccc2)nnc1NCCN1CCOCC1`, for which the compound was classed as inactive.

As for `CCCc1ncc(C[n+]2ccccc2C)c(N)n1`, the outcome was inactive.

Take `CC(C)NCC(O)c1ccc2ccccc2c1` (centres undefined): the call was inactive.

On to `NC(=O)c1ccccc1O`, for which the compound was classed as inactive.

Consider `COc1ccc(C(=O)c2ccccc2O)c(O)c1`, for which the result was inactive.

Turning to `CCCN(CCC)S(=O)(=O)c1ccc(C(=O)O)cc1`, the compound was classed as inactive.

As for `Cc1ccccc1OCC(O)CO` (centres undefined), the result was inactive.

With `CN(C)CCC[C@@]1(c2ccc(F)cc2)OCc2cc(C#N)ccc21`, the result was inactive.

On to `CN(C)C(=O)Nc1ccc(Cl)c(Cl)c1`, for which the compound was called inactive.

As for `Oc1ccc(Cl)cc1Cc1cc(Cl)ccc1O`, the outcome was inactive.

For the compound `CCCCC(CC)CN1CN(CC(CC)CCCC)CC(C)(N)C1` (centres undefined), the result was inactive.

For `CN(C)CCOC(c1ccc(Cl)cc1)c1ccccn1` (centres undefined), the result was inactive.

For `CCCCCCCCNC(C)C(O)c1ccc(SC(C)C)cc1` (centres undefined), the outcome was inactive.

Consider `O=C1C(=O)c2ccccc2C(O)=C1C1CCC(c2ccc(Cl)cc2)CC1` (centres undefined), for which the call was inactive.

On to `COc1ccc(C(=O)c2ccccc2)c(O)c1`, for which the result was inactive.

Consider `COc1ccc(CN(CCN(C)C)c2ncccn2)cc1`, for which the compound was called inactive.

Take `COc1ccc(C(Cl)=C(c2ccc(OC)cc2)c2ccc(OC)cc2)cc1`: the compound was called inactive.

Take `CCOc1ccc(NC(C)=O)cc1`: the compound was called inactive.

Consider `CNCCc1ccccn1`, for which the outcome was inactive.

The record behind these values is PubChem BioAssay (NCATS).
